Over roughly 16,000 sequences, “Z-score” has its median near -0.37; the highest 2% begin near 3.1. The full list was thinned out, with the highest values kept by preference.

Experimental findings from the supplement of paper PMC5499739 are described below.

This assay deals with RBM10 RRM1-ZnF-RRM2 (GST-tagged construct). Description: RNAcompete 7-mer binding Z-score; higher = stronger binding preference. The procedure, abridged: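 GST-tagged RBM10 constructs (20 pmol) and a designed pool of 241 399 RNAs up to 41 nt (1.5 nmol) were allowed to bind for 30 min at 4°C in 1 ml Hepes pH 7.8 buffer with glutathione Sepharose beads. After four 2-min washes at 4°C, bound RNA was identified by microarray hybridisation. Enrichment was scored per heptamer motif as a one-sided Z-score across the probes containing it.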
As to UGAUAUA, the “RNAcompete 7-mer binding Z-score” value was -0.366.
With ACCAUUG the figure was -0.584; with ACAGAUC, -0.508.
The value for GACGGGU was 2.37.
The value for AACACGU was -0.3; that for UUAGGCC was -0.471; that for CUGGAGG was 1.11.
On to UCUGUGG, for which the “RNAcompete 7-mer binding Z-score” value was 0.199.
With GCUAAUA the figure was -0.282; with UGGGGGG, 3.39; with AGGUUGG, 2.71.
With UAGAAGA the figure was 0.348; with UGUGGUA, 0.833.
AGAGCGA: the “RNAcompete 7-mer binding Z-score” value was 0.581.
The value for UAUGGGC was 1.64; that for UGAAAUU was -0.686.
With AUGGAAC the figure was 2.02; with UAGCGAG, 0.694; with AGGGAUC, 1.32.
With GCGGGUU the figure was 2.54; with GUGGGAU, 3.57; with GGGAGGU, 3.39.
As to AAGGGCC, the “RNAcompete 7-mer binding Z-score” value came out at 1.53.
With UAGGGAG the figure was 3.15.
For UGGAGGU, the “RNAcompete 7-mer binding Z-score” value was 3.02.
The value for AAGCGGU was 1.03; that for CAUUUGC was -1.04; that for CUUUUGA was -0.755.
With GCGGUGA, the “RNAcompete 7-mer binding Z-score” value amounted to 1.39.
AUGGGGG: the “RNAcompete 7-mer binding Z-score” value was 3.84.
With UCGAAAG the figure was -0.00148.
With AGGGUUG the figure was 3.34; with UUGAGGA, 1.04; with ACUUGGU, -0.267.
Consider CGAGGCU, for which the “RNAcompete 7-mer binding Z-score” value was 0.217.
The value for ACUAUAU was -0.544; that for CUCUUCC was -0.879; that for GAAGGUA was 4.04.
With CGGUUGG the figure was 1.91; with UAGAGGG, 3.16.
Consider UGGGGGU, for which the “RNAcompete 7-mer binding Z-score” value was found to be 3.25.
Take AGUGGUA: the “RNAcompete 7-mer binding Z-score” value is 1.92.
With GGCGAAA the figure was 1.35.
With AGUGGAA the figure was 3.21; with AGUCUGU, -0.482.
With GCGGUGG the figure was 3.01; with AGGAAGU, 1.21; with AAGGGUU, 3.94.
In the case of UGGUUAG, the “RNAcompete 7-mer binding Z-score” value turned out to be 1.94.
The value for CCUCGGC was -0.701; that for CUACUAU was -0.657; that for AAAAAUU was -0.435.
As to AAGGGCG, the “RNAcompete 7-mer binding Z-score” value came to 3.12.
With GGAGUGG the figure was 4.61; with AGAACGG, 1.84.
The value for AUAUACC was -0.628.
With GUUAGUG the figure was 0.953.
Regarding GGAUAGA, the “RNAcompete 7-mer binding Z-score” value was 2.48.
For the sequence UGUGGAA, the “RNAcompete 7-mer binding Z-score” value turned out to be 1.47.
For the sequence ACGUUUC, the “RNAcompete 7-mer binding Z-score” value is -0.912.
With AAAACGU the figure was -0.0197; with AUGACCC, -0.57; with CUAAGGG, 1.35.
The value for GGGGUAC was 2.82; that for GGAGAGA was 1.26; that for UAGGGUA was 4.16.
With AGUGGAC the figure was 1.44; with GUAUUGA, -0.107; with GUUAACU, -0.398.
As for UCCUUAA, the “RNAcompete 7-mer binding Z-score” value is -0.715.
With UAAGGAU the figure was 1.55; with AAGGGUA, 4.27.
With GGAGCGG the figure was 4.19.
The value for GCACGGU was 0.519; that for ACAAGGG was 3.52; that for AACAUGC was -0.435.
For the sequence AGGAAGA, the “RNAcompete 7-mer binding Z-score” value is 1.64.
With GAGUGGA the figure was 3.07; with AAAUGGC, 1.42.
Consider CUGCCAG, for which the “RNAcompete 7-mer binding Z-score” value was -0.606.
Consider AGCGGGG, for which the “RNAcompete 7-mer binding Z-score” value worked out at 3.96.
In the case of UAGGCGG, the “RNAcompete 7-mer binding Z-score” value came out at 1.79.
With GGAGGAU the figure was 2.27; with GUGGGCA, 3.48; with GGGAACA, 3.06.
With AGGUAGA the figure was 2.42; with AAGGUGG, 4.32; with GGGUACU, 2.05.
The value for AAAAUGG was 2.68; that for UCGGGAA was 1.4; that for AGAAAAU was 0.0859.
